Laboratory results reported in PubChem BioAssay (NCATS).
Results filed as inconclusive are left out. Activity calls are given as the source filed them. Calls come from the whole dose curve; as a rule, active = well fitted curve in the direction sought with a large enough effect; inconclusive = small, poorly fitted or top-dose-only effect, or another doubt; inactive = no such curve, though single readings can be large; an effect the other way counts as inactive or inconclusive. Square brackets hold non-standard residues; d marks the D form. Peptide text beside a SMILES is read from it. ξ: configuration not given here. ξTyr(βOH) = NC(C(=O)O)C(O)c1ccc(O)cc1

Columns and labels:
[1] = biological target: Cellular tumor antigen p53 (Homo sapiens) (UniProt P04637); experiment: Primary qHTS for small molecule compounds that upregulate eGFP-tagged delta133p53alpha (in N-terminal) cells. (AID 2060322); details: NCI-H358 eGFP-delta133p53alpha fluorescence, 24 h; activation: active compounds read high;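 note: cells pre-induced with doxycycline then dosed without doxycycline; 0% = DMSO vehicle and 100% = reference activator; nearly all actives have a fitted effect of over 75% in size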
Procedure, shortened: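 NCI-H358 cells pre-induced 24 h with 10 ng/ml doxycycline for eGFP-delta133p53alpha, plated dox-free and exposed 24 h at 37C to titrated compounds. Fixed, Hoechst-stained; gated GFP peak intensity by laser scanning cytometry, normalized to DMSO (0%) and 57.5 uM 5-azacytidine (100%).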

[2] = biological target: Aldehyde dehydrogenase, mitochondrial (Homo sapiens) (UniProt P05091); experiment: qHTS for Inhibitors of the Aldehyde Dehydrogenase Family (ALDH2) Primary screen (AID 2061308); details: ALDH2 enzyme inhibition qHTS, 1536-well; series mostly up to 56 µM;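 note: plate controls were vehicle for no effect and reference inhibitor for full effect; nearly all actives have a fitted effect of over 55% in size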
[3] = biological target: Retinaldehyde dehydrogenase 3 (Homo sapiens) (UniProt P47895); experiment: qHTS for Inhibitors of the Aldehyde Dehydrogenase Family (ALDH1A3) Primary screen (AID 2061315); details: ALDH inhibition qHTS; series mostly up to 56 µM;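 note: plate controls were DMSO vehicle for no effect and reference inhibitor for full effect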

Cellular tumor antigen p53 (Homo sapiens), sequence (P04637 whole entry, looked up): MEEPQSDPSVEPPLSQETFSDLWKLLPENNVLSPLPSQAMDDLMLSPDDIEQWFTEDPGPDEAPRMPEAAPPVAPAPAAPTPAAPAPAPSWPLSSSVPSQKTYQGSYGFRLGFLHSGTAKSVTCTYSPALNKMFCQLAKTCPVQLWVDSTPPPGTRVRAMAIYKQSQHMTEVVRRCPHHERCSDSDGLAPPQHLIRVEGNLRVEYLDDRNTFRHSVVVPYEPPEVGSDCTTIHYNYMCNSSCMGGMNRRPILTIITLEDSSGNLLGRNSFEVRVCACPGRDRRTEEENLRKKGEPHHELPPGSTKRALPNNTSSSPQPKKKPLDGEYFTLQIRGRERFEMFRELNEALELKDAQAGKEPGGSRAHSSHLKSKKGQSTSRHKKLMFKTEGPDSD

C=CC[N+]1([C@H]2C[C@H]3[C@@H]4CC[C@H]5C[C@H](OC(C)=O)[C@@H](N6CCCCC6)C[C@]5(C)[C@H]4CC[C@]3(C)[C@H]2OC(=O)CC)CCCCC1
inactive: activation [1] -3.67% | Potency [2] | Potency [3]

Cc1ccc(C)c(NC(=O)CNS(=O)(=O)c2ccc3[nH]c(=O)oc3c2)c1
inactive: activation [1] 17% | Potency [2] | Potency [3]

CCOc1ccc(S(=O)(=O)n2c(C)nc3ccccc32)cc1
inactive: activation [1] -4.33% | Potency [2] | Potency [3]

Cc1ccc2c(c1)c1c(n2CCc2ccc(C)nc2)CCN(C)C1
inactive: activation [1] 14.3% | Potency [2] | Potency [3]

CCC(C)(O)C(O)C(=O)OCc1ccc(O[C@@H]2O[C@H](CO)[C@@H](O)[C@H](O)[C@H]2O)cc1 (some centres not stated)
inactive: activation [1] -6.87% | Potency [2] | Potency [3]

CC1=CC2(O)/C=C/C(C)(O)CC(O)/C=C/C(=O)OC23C(=O)NC(CC(C)C)C3C1C (configuration not stated)
inactive: activation [1] -2.29% | Potency [2] | Potency [3]

C=C1CC/C=C(/CO)C(=O)C[C@@H]2[C@@H]1CC2(C)C
inactive: activation [1] 7.14% | Potency [2] | Potency [3]

CC(C)C1NC(=O)CNC(=O)C2CCCN2C(=O)C(Cc2c[nH]c3ccccc23)NC(=O)CNC(=O)C(C(O)c2ccc(O)cc2)NC(=O)CNC1=O (configuration not stated) (cyclo(G[ξTyr(βOH)]GWPGV); configuration not given here)
inactive: activation [1] -9.92% | Potency [2] | Potency [3]

Cc1nc(N2CCN(C(=O)c3ccco3)CC2)c2c3c(sc2n1)CCCC3
inactive: activation [1] -12.9% | Potency [2] | Potency [3]
